Laboratory results taken from PubChem BioAssay (NCATS).
Values joined by “and” are separate entries in the source; they are usually repeats but may differ in a detail not shown here. Equal entries are not always repeated. Active and inactive are the calls of the source. The rule behind the calls is not given here.
Note: 0% is about no effect.

Biological target: Nuclear receptor subfamily 1 group I member 2 (Rattus norvegicus) (UniProt Q9R1A7)
Sequence (Q9R1A7 whole entry, looked up): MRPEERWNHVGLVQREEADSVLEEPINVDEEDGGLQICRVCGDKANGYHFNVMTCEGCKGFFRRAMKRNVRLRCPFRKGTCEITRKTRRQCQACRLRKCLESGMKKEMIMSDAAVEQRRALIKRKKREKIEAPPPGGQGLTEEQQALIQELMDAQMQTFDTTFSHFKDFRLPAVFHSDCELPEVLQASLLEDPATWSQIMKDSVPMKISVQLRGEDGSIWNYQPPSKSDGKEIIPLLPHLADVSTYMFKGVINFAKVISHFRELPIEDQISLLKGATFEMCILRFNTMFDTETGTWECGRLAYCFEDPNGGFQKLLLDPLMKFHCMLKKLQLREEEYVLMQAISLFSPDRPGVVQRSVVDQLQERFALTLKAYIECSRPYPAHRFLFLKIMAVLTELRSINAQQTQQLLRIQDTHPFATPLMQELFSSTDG
Assay: qHTS assay for small molecule activators of the rat pregnane X receptor (rPXR) signaling pathway (AID 651751)
Conditions: rPXR reporter cells, luciferase (One-Glo), 24 h
In the case of `CC(C)C(C)(C)C(C)(C)C(C)(C)S`, the max response was -1.2% (inactive) and -1.45% (inactive). For `c1ccc2occc2c1`, the max response was 2.28% (inactive) and 7.63% (inactive) and -1.22% (inactive). In the case of `O=C(Oc1ccccc1)c1ccccc1O`, the max response was 9.53% (inactive) and -0.74% (inactive). In the case of `O=C(c1ccccc1)c1ccccc1`, the max response was -0.979% (inactive) and 2.4% (inactive). In the case of `CN1C(=O)c2ccccc2C1=O`, the max response was 0.847% (inactive). For `Brc1ccccc1-c1ccccc1`, the max response was 13.4% (inactive). For `C1=CC2C3C=CC(C3)C2C1` (configuration not stated), the max response was 2.57% (inactive).

Test system: not listed separately
Assay: qHTS assay for small molecule activators of the human pregnane X receptor (PXR) signaling pathway (AID 720659)
Conditions: DPX-2 HepG2 CYP3A4-luciferase, 24 h; series mostly up to 92.3 µM
For `CC(C)C(C)(C)C(C)(C)C(C)(C)S`, the outcome was “inactive”. With `O=C(Oc1ccccc1)c1ccccc1O` the outcome was “inactive”. With `CN1C(=O)c2ccccc2C1=O` the outcome was “inactive”. For `Brc1ccccc1-c1ccccc1`, the outcome was “inactive”. For `C1=CC2C3C=CC(C3)C2C1` (configuration not stated), the outcome was “inactive”.
